beta cell repl = inducers of MIN6 beta-cell proliferation, primary screen, ATP luminescence, uHTS; MIN6 cells proliferation, ATPlite luminescence, 48 h; cells starved in 0.2% serum; 100% = growth in 10% serum; proliferation, % at 10 µM; 330,000 compounds, 0.29% hits; AID 2380, 2010;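 active = compounds whose signal lies at least 3.5 SD above the mean of all wells on their plate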;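 note: 0% = DMSO-treated cells in low-serum medium and 100% = 10% serum control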
FAS-TE inh = FAS thioesterase domain inhibitors, primary screen, biochemical, fluorescence intensity, uHTS; recombinant FAS-TE, OMFH fluorogenic substrate, fluorescence endpoint; 360,000 compounds, 0.67% hits; inhibition, % at 15 µM; AID 602261, 2012; Fatty acid synthase (Homo sapiens), P49327;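 active = compounds whose normalised, plate-corrected inhibition of enzyme fluorescence in the single-dose primary screen is 50% or more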;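 note: 0% = DMSO with enzyme and 100% = substrate without enzyme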
NR3A LBD binder = binders of NR3A ligand-binding domain, primary screen, biophysical, differential scanning fluorimetry, uHTS; Glutamate receptor ionotropic, NMDA 3A (GRIN3A) ligand-binding domain; NR3A LBD differential scanning fluorimetry, Tm shift; 0% = protein alone, 100% = glycine-bound protein; Tm shift relative to glycine control, % at 25 µM; 340,000 compounds, 2.5% hits; AID 1259313, 2017;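 active = melting temperature shift of at least 10% of the positive control shift, at one fixed dose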
p-CIP stab down = p/CIP-EGFP fusion destabilizers, primary screen, fluorescence, F442A cells | 16 h | Q05BA5 | decrease of EGFP signal, % at 10 µM | 290,000 compounds, 0.01% hits;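 active = EGFP signal decrease of at least 30% at 10 µM or well 3 SD below plate mean, unless failing retest; inactive = the rest, including hits failing retest or dose response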
MPTP inh = mitochondrial permeability transition pore inhibitors, primary screen, biochemical, isolated mouse mitochondria, absorbance | inhibition, % at 10 µM | 360,000 compounds, 1.4% hits | AID 602449, 2012 | Ca2+ swelling absorbance, 30 min;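 active = inhibition of 50% or more, scaled per plate between neutral and stimulator controls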;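 note: 0% = DMSO wells given calcium and 100% = 1 mM EGTA wells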
Active calls of the source: *; · = no result given. Rows were chosen to be rich in hits. Some 4.1% of all compounds tested hit in one or more screens of this group.

SMILES | beta cell repl | FAS-TE inh | NR3A LBD binder | p-CIP stab down | MPTP inh
CC(=O)NC12CC3CC(C1)CC(C(=O)N1CCN(S(=O)(=O)c4cccc([N+](=O)[O-])c4)CC1)(C3)C2 | · | 2.0 | 1.6 | · | -0.9
Cc1ccc(N2C(=O)C3C4C=CC(CNC(=S)Nc5cccc(Cl)c5)(O4)C3C2=O)cc1 (stereo not given) | -5.4 | 20.9 | 20.3* | 1.0 | 4.3
CON(C)c1nc(OCCNC(=O)OCc2ccc(Cl)cc2Cl)nc(N(C)C)n1 | -2.3 | -10.0 | 2.3 | -1.3 | 1.0
Clc1cccc2sc(N3CCN(c4ccccc4)CC3)nc12 | -1.4 | 33.1 | 18.4* | 1.9 | 3.6
C=CCN(CC=C)c1ncnc2[nH]ncc12 | · | -7.7 | -8.7 | · | -2.1
COc1ccc(/C=N/Nc2nc(N)cc(Cl)n2)cc1OC | -2.1 | -5.5 | 12.0* | -21.8 | -0.1
CC(C)[C@H](NC(=O)OC(C)(C)C)c1cc(C(=O)NCCO)c(N)s1 | · | · | · | · | -1.5
CC(=O)OCC(=O)Nc1ccc(N=Nc2ccccc2)cc1 | 0.0 | 2.7 | -14.2 | 1.8 | 1.7
Cc1cc(C)nc(NS(=O)(=O)c2ccc(NC(=O)Nc3ccccc3F)cc2)n1 | 2.7 | -1.2 | 11.3* | -11.6 | 2.2
O=C(COc1ccccc1Br)c1ccc(O)cc1O | 2.2 | -2.4 | 21.5* | -9.1 | 16.3
COc1ccc2c(CC(=O)OCC(=O)c3ccccc3OC)coc2c1 | 2.3 | 18.5 | -0.6 | -14.6 | -0.1
Cn1ncc(Cl)c1C(=O)NC1C2CC3CC(C2)CC1C3 (stereo not given) | 3.5 | -5.4 | -0.8 | 12.2 | 2.5
COc1ccc2nc(NC(=O)c3cccs3)sc2c1 | -3.0 | -9.1 | 19.3* | -7.2 | 0.6
CCOC(=O)CN1C(=O)S/C(=C\c2ccc(-c3ccc(C(=O)O)c(Cl)c3)o2)C1=O | -0.8 | 3.9 | 3.8 | -12.0 | 3.0
CSCCC(C(=O)NC1CCCC1)n1c(C2CC2)nc2ccccc21 (stereo not given) | · | · | · | · | 2.3
COc1ccccc1C/C(N)=N/OC(=O)COc1ccc(C)cc1 | -1.5 | 13.5 | 1.3 | · | 1.9
CCCNC(=O)c1oc2ccc3c(c2c1C)C=CC(C)(C)O3 | 0.8 | 8.5 | -6.6 | -4.1 | -0.1
COc1ccc(NC(=O)Cn2nnc(C(=O)NCc3ccc(C)cc3)c2N)cc1Cl | -4.2 | -8.0 | 17.4* | 0.5 | 1.2
Cc1nonc1CN(C)C(=O)CC1C(=O)NCCN1Cc1ccc(F)c(F)c1 (stereo not given) | -1.9 | -5.1 | 0.8 | 5.6 | 0.0
CCOc1cccc(OCCOCCNC(C)(C)C)c1 | 0.8 | -0.4 | 15.9* | -10.0 | -1.2
COc1ccc(NS(=O)(=O)c2ccc(N3CCOCC3)c(NC(=O)c3ccco3)c2)cc1 | 3.5 | 8.2 | -2.1 | -15.5 | 3.2
Nc1ccc2nc(-c3ccc(N)c(Cl)c3)[nH]c2c1 | -4.8 | 3.0 | 15.8* | -9.4 | -5.2
COc1ccc(Oc2ccc(N/C=C3/CCCC3=O)cc2)cc1 | 0.0 | -4.9 | 16.8* | 2.0 | 2.5
CC(C)c1ccc(NC(=O)Cn2nnc(C(=O)NCc3ccco3)c2N)cc1 | 3.4 | 0.4 | 11.9* | 3.4 | -0.8
CCn1c(SCC(N)=O)nnc1-c1ccc2c(c1)OCO2 | -0.9 | -3.2 | -1.2 | -0.8 | -3.1
SMILES | beta cell repl | FAS-TE inh | NR3A LBD binder | p-CIP stab down | MPTP inh
COc1cccc(NC(=O)CN(C)C(=O)/C=C/c2cn(-c3ccccc3)nc2-c2ccc(C)cc2)c1 | -6.4 | 34.4 | 16.6* | · | -2.9
O=C(NCc1ccco1)c1ccc(S(=O)(=O)N2CCCCC2)cc1 | -3.0 | -6.1 | 0.3 | -0.1 | -2.8
COc1ccc(NC(=O)C2Cc3c(-c4ccncc4)ccnc3O2)cc1OC (stereo not given) | · | -1.5 | · | · | -2.5
CC[C@@]12C(=O)N(c3cccc(F)c3)C(=O)N1[C@H](c1cccc(C)c1)[C@@H]1C(=O)N(Cc3ccccc3)C(=O)[C@@H]12 | -3.0 | 15.6 | -11.2 | 3.1 | 0.1
CC(=O)c1ccc(-c2ccc(C(=O)Nc3nc(-c4ccccn4)cs3)o2)cc1 | -3.1 | 3.4 | 11.4* | · | -2.3
Cc1ccc(Nc2nc(=O)c3cc([N+](=O)[O-])ccc3s2)cc1 | -3.4 | 4.3 | 13.3* | -5.3 | 1.5
O=C(/C=C/c1ccccc1)NC(NC(=S)Nc1ccc(C(=O)O)cc1)C(Cl)(Cl)Cl (stereo not given) | -1.5 | -0.2 | 13.1* | -5.1 | 6.4
COc1ccc(OC)c(/C=N/n2c(-c3n[nH]c4c3CCC4)n[nH]c2=S)c1 | 0.9 | -5.8 | 13.9* | 13.2 | 0.7
